This passage reports growth inhibition results from PubChem BioAssay (NCI).

The nature of experiment [1]: NCI Yeast Anticancer Drug Screen. Data for the rad50 strain (AID 155).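 Note: 0% = growth of vehicle-only cultures of the same strain.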 The settings on record: S. cerevisiae rad50 strain growth inhibition; at 50.0 µM; hits give high values. An outline of the steps: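 Growth of the mutant yeast was measured after compound exposure and referenced to vehicle-treated cultures.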
Experiment [2] can be described thus: NCI Yeast Anticancer Drug Screen. Data for the mec2-1 strain (AID 157). The settings on record: S. cerevisiae mec2-1 strain, at 50.0 µM, hits give high values. An outline of the steps:
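Mutant yeast (mec2-1) grown with compound; growth inhibition relative to vehicle control reported.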

Experiment [3] in a line: NCI Yeast Anticancer Drug Screen. Data for the sgs1 mgt1 strain (AID 161).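 Note: 0% = growth of cultures given vehicle only.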 The settings on record: S. cerevisiae sgs1 mgt1 strain, at 50.0 µM, hits give high values. An outline of the steps:
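Compounds are added to genetically altered yeast, and growth is compared with cultures given vehicle alone to give percent inhibition.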

Experiment [4] can be described thus: NCI Yeast Anticancer Drug Screen. Data for the cln2 rad14 strain (AID 165).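 Note: 0% = growth equal to vehicle treated cultures.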 The settings on record: S. cerevisiae cln2 rad14 strain, at 50.0 µM, hits give high values. An outline of the steps:
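Readout is yeast growth inhibition versus vehicle-treated controls, using a strain with cln2 and rad14 alterations exposed to compound.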

Experiment [5] can be described thus: NCI Yeast Anticancer Drug Screen. Data for the bub3 strain (AID 167). The settings on record: S. cerevisiae bub3 mutant strain, at 50.0 µM, hits give high values. In short, it runs like this: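 Whole-cell yeast assay. The mutant strain was incubated with compounds, and growth inhibition was determined by comparison with vehicle-treated cells.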
A short description of experiment [6]: NCI Yeast Anticancer Drug Screen. Data for the mlh1 rad18 strain (AID 175). The settings on record: S. cerevisiae mlh1 rad18 strain growth inhibition; at 50.0 µM; hits give high values. In short, it runs like this:
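Genetically defined yeast (DNA repair-deficient) exposed to compounds; growth inhibition determined relative to vehicle.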

Structures are written as SMILES. This is part of a sample that, as a whole, favours compounds with a hit. Of some 79,000 tested, about 15% had one in any assay. Values without a mark were called inactive. Activity calls are given as the source filed them. Cut-off read from the data, not from the text of the source: active = growth inhibition above about 70%; inactive = the rest.

With `CCOc1ccc(C(=O)OC)cc1`, the growth inhibition in experiment [1] is 31.1%; in experiment [2] it was -3.45%; in experiment [3], 31%; in experiment [4], 16.8%; in experiment [5], 38.8%; in experiment [6] it was 23.7%.
Take `CNC(=O)Oc1ccc2c(c1)[C@]1(C)CCN(C)[C@@H]1N2C`: the growth inhibition is -9.7% in experiment [1]; -29.8% in experiment [2]; -32.7% in experiment [3]; -5.55% in experiment [4]; -35.7% in experiment [5]; -37.2% in experiment [6].
Consider `O=Cc1[nH]c(=S)[nH]c(=O)c1Cc1cccc(Cl)c1`, for which the growth inhibition in experiment [1] was 63.9%; in experiment [2], 35.2%; in experiment [3], 83.2% (active); in experiment [4] it was 56.2%; in experiment [5] it was 77.5% (active); in experiment [6], 83.2% (active).
On to `O=C(O)CCC(=O)Nc1ccc(C(=O)O)c(O)c1`, for which the growth inhibition in experiment [1] was 8.4%; in experiment [2], -27.8%; in experiment [3], -11.1%; in experiment [4], -4.45%; in experiment [5], 20.9%; in experiment [6] it was -17.9%.
Turning to `O=C1C2Cc3ccccc3CN2C(=O)N1CCN1CCCC1` (stereo not drawn), the growth inhibition in experiment [1] was -19.1%; in experiment [2], -33.7%; in experiment [3] it was -12.1%; in experiment [4], 4.3%; in experiment [5], -22.6%; in experiment [6] it was 8%.
Turning to `NC(=O)OCC(COc1ccc(Cl)cc1)OC(=O)c1cc([N+](=O)[O-])cc([N+](=O)[O-])c1` (stereo not drawn), the growth inhibition in experiment [1] was 29.2%; in experiment [2] it was 23.9%; in experiment [3], 20.4%; in experiment [4] it was 17.6%; in experiment [5] it was 14.3%; in experiment [6], 8.75%.
For the compound `Cc1c(C)c(C(C)O)c(C)c(C(C)O)c1C` (stereo not drawn), the growth inhibition was 4.55% in experiment [1]; 5.65% in experiment [2]; 17.6% in experiment [3]; 21.6% in experiment [4]; 11.7% in experiment [5]; 18.6% in experiment [6].
Take `CC(=O)OC(Cn1cncn1)(Cn1cncn1)c1ccc(Cl)cc1Cl`: the growth inhibition in experiment [1] is 43.6%; in experiment [2], 32.5%; in experiment [3], 58.3%; in experiment [4], 46.8%; in experiment [5], 39.8%; in experiment [6], 56.7%.
As for `NS(=O)(=O)c1ccc(NC(=O)/C=C\C(=O)O)cc1`, the growth inhibition is -15.6% in experiment [1]; -27.2% in experiment [2]; 17.1% in experiment [3]; -1.4% in experiment [4]; -4.2% in experiment [5]; -9.6% in experiment [6].
For `CC1=NN(c2ccccc2)C(=O)/C1=C(\[O-])c1ccccc1.CC1=NN(c2ccccc2)C(=O)/C1=C(\[O-])c1ccccc1.CC1=NN(c2ccccc2)C(=O)/C1=C(\[O-])c1ccccc1.[Fe+3]`, the growth inhibition in experiment [1] was 1.8%; in experiment [2], -5.75%; in experiment [3] it was -15.1%; in experiment [4], -16.7%; in experiment [5] it was -2.9%; in experiment [6], 4.45%.
For the compound `Cc1cc(-c2ccccc2)[nH]c1-c1nccc2ccccc12`, the growth inhibition in experiment [1] was 4.1%; in experiment [2], 8%; in experiment [3], 0.8%; in experiment [4], 24%; in experiment [5] it was -4.5%; in experiment [6] it was 4.7%.
For `CSc1nc(N(C)C)c2[nH]ncc2n1`, the growth inhibition is 5.25% in experiment [1]; -0.5% in experiment [2]; -3.6% in experiment [3]; -10.6% in experiment [4]; 19.7% in experiment [5]; 3.25% in experiment [6].
Take `O=C(O)CCC(NC(=O)c1ccc(Nc2nc3ccccc3nc2C(=O)O)cc1)C(=O)O` (stereo not drawn): the growth inhibition in experiment [1] was -2%; in experiment [2] it was -11.2%; in experiment [3], -6.15%; in experiment [4] it was 3%; in experiment [5], 0%; in experiment [6], 0.65%.
`CCCC(=O)OCc1ccc(Cl)c(Cl)c1`: the growth inhibition in experiment [1] was 21.6%; in experiment [2], 16%; in experiment [3] it was 9.45%; in experiment [4], 8%; in experiment [5] it was 9.15%; in experiment [6], -3.85%.
In the case of `O=[N+]([O-])c1ccc(-c2ccccc2CO)cc1`, the growth inhibition in experiment [1] is -9.55%; in experiment [2] it was -10.2%; in experiment [3], -25.6%; in experiment [4], -33.5%; in experiment [5] it was -6.95%; in experiment [6] it was -26.6%.
With `C[N+](C)(C)CCOC(=O)c1ccccc1CCl`, the growth inhibition in experiment [1] was 19.8%; in experiment [2], 8.35%; in experiment [3] it was 31.6%; in experiment [4], 50.1%; in experiment [5], 97.3% (active); in experiment [6] it was -17.1%.
Regarding `CCCCCCCCCCCCCCCCCC(=O)OC(C(O)C=O)C(O)C(O)CO` (stereo not drawn), the growth inhibition was 12.6% in experiment [1]; 16.3% in experiment [2]; 22.2% in experiment [3]; 23.9% in experiment [4]; -5.55% in experiment [5]; 45.8% in experiment [6].
In the case of `O=C(O)CC(NC(=O)OCc1ccccc1)C(=O)OCc1ccccc1` (stereo not drawn), the growth inhibition was 0.55% in experiment [1]; 17.9% in experiment [2]; -12.3% in experiment [3]; -16.6% in experiment [4]; -21.1% in experiment [5]; -20.1% in experiment [6].
As to `Cc1cccc(C(=O)c2ccc(C)cc2C)c1`, the growth inhibition in experiment [1] was 17.1%; in experiment [2] it was 6.65%; in experiment [3], -7.55%; in experiment [4] it was 6.75%; in experiment [5] it was -0.7%; in experiment [6], 5.4%.
With `CCN(CC)CCCCNc1ccnc(N)n1`, the growth inhibition in experiment [1] is -8.65%; in experiment [2] it was -10.5%; in experiment [3], 2.7%; in experiment [4], -23.3%; in experiment [5], 18.2%; in experiment [6], 16%.
Take `O=C(CCc1ccco1)CCc1ccco1`: the growth inhibition in experiment [1] was 7.6%; in experiment [2] it was -3.35%; in experiment [3], 5.45%; in experiment [4], -9.05%; in experiment [5], -3.5%; in experiment [6] it was -0.6%.
For `CCOC1NC(/N=C/c2ccc(OC)cc2)=C(C#N)C1C#N` (stereo not drawn), the growth inhibition is -29.2% in experiment [1]; -6.7% in experiment [2]; -49.5% in experiment [3]; 12.4% in experiment [4]; -28.1% in experiment [5]; -35% in experiment [6].
Consider `C=C(C)COC(CCC)OCC(=C)C`, for which the growth inhibition in experiment [1] is 6.85%; in experiment [2], 8.1%; in experiment [3], -8.45%; in experiment [4] it was 8.85%; in experiment [5], -2.3%; in experiment [6], 21.1%.
Consider `OCC[N+]12CCCN1CCC2`, for which the growth inhibition in experiment [1] is -15.4%; in experiment [2], -27%; in experiment [3] it was -21.4%; in experiment [4] it was -12.9%; in experiment [5] it was -15.3%; in experiment [6], -30.4%.
Regarding `CCOC(=O)C1=C(C)N(NC(=O)OC)C2(N)N(NC(=O)OC)C(C)=C(C(=O)OCC)C12C#N` (stereo not drawn), the growth inhibition in experiment [1] is -13.3%; in experiment [2], -3.2%; in experiment [3], -7.45%; in experiment [4], -5.7%; in experiment [5] it was 2.5%; in experiment [6], -18.4%.
Regarding `N#Cc1c(-c2ccccc2)ssc1=S`, the growth inhibition in experiment [1] is 31.4%; in experiment [2], 25.1%; in experiment [3], 50.4%; in experiment [4], -20.8%; in experiment [5], 11.8%; in experiment [6] it was 12.6%.
`O=C(CCc1ccc(O)c(O)c1)NCCc1cc(O)cc(OCc2ccccc2)c1`: the growth inhibition in experiment [1] is 9.45%; in experiment [2], -6.65%; in experiment [3] it was -10.6%; in experiment [4] it was -19.1%; in experiment [5] it was -44.3%; in experiment [6], -73.5%.
As to `Nc1nc2c(c(-c3ccccc3)n1)CN(CCCC(=O)O)C2=O`, the growth inhibition in experiment [1] was 5.75%; in experiment [2], 14.8%; in experiment [3] it was 3.7%; in experiment [4] it was -3%; in experiment [5], 11.9%; in experiment [6], -0.45%.
For `OC1CC2CCCC2CC1O` (stereo not drawn), the growth inhibition is -9.45% in experiment [1]; -29.7% in experiment [2]; -6.95% in experiment [3]; 6.35% in experiment [4]; -9.65% in experiment [5]; -0.75% in experiment [6].
Consider `O=C(c1ccccc1)c1cccc(C(=O)c2ccccc2)n1`, for which the growth inhibition in experiment [1] was -7.5%; in experiment [2] it was -12.7%; in experiment [3] it was -17.7%; in experiment [4], 1.9%; in experiment [5], -13.8%; in experiment [6], -8.55%.
On to `CCOC(=O)CC1C(O)C(=O)N(C)C1c1ccccc1` (stereo not drawn), for which the growth inhibition was 21% in experiment [1]; -8.05% in experiment [2]; 1.75% in experiment [3]; 42.3% in experiment [4]; 9% in experiment [5]; -50.4% in experiment [6].
Turning to `O=C(O)CC(=O)Nc1cc([N+](=O)[O-])ccc1OCc1ccccc1`, the growth inhibition in experiment [1] is -2.95%; in experiment [2], 3.6%; in experiment [3] it was -1.1%; in experiment [4], -14.7%; in experiment [5], 5.7%; in experiment [6], 0.85%.
In the case of `Cc1ccccc1NP1(Nc2ccccc2C)=NP(Nc2ccccc2C)(Nc2ccccc2C)=NP(Nc2ccccc2C)(Nc2ccccc2C)=NP(Nc2ccccc2C)(Nc2ccccc2C)=N1`, the growth inhibition in experiment [1] is 0.8%; in experiment [2], -0.9%; in experiment [3], 23.6%; in experiment [4], -5.3%; in experiment [5] it was -6.95%; in experiment [6], -9.7%.
With `COc1ccc(CCN2CCc3c(C)c(C#N)c4nc5ccccc5n4c32)cc1OC`, the growth inhibition in experiment [1] is 5.75%; in experiment [2], 26%; in experiment [3] it was 28.5%; in experiment [4] it was 12.1%; in experiment [5] it was 52.4%; in experiment [6], 34.5%.
On to `COc1cccc(Cc2cncc3c(O)c(OC)ccc23)c1O`, for which the growth inhibition was 2.3% in experiment [1]; -6.4% in experiment [2]; -8.05% in experiment [3]; 3% in experiment [4]; -1.9% in experiment [5]; 9.95% in experiment [6].
Consider `COc1cccc(NC(=O)Nc2ccccc2Cl)c1`, for which the growth inhibition in experiment [1] was -13.2%; in experiment [2] it was 8.1%; in experiment [3], -3.25%; in experiment [4], -19.2%; in experiment [5], -1.3%; in experiment [6], -32.6%.
As to `CN(c1ccccc1)c1nc(Cl)c(Cl)c(Cl)n1`, the growth inhibition is -0.2% in experiment [1]; -11.5% in experiment [2]; 6.55% in experiment [3]; -39.9% in experiment [4]; 2.45% in experiment [5]; -3.5% in experiment [6].
Turning to `COc1cc2c3c(c1)nc(C)n3C(=O)C(C)S2` (stereo not drawn), the growth inhibition in experiment [1] is -26.8%; in experiment [2], -46.9%; in experiment [3], -22.9%; in experiment [4], 12.3%; in experiment [5], 11.3%; in experiment [6], -22%.
